Screens from PubChem.
A selection: hits, their analogues and other compounds. The true share with any hit is near 2.8%.
CBFb-RUNX1 inh = inhibitors of human CBF-beta and RUNX1 interaction. Q01196+Q13951. AlphaScreen CBFb-His/RUNX1-biotin binding, biochemical. Potency, µM (doses to about 59.8 µM), usual class: inhibitors. 230,000 tested, under 10 active
Target sequence (Q01196 whole entry, looked up): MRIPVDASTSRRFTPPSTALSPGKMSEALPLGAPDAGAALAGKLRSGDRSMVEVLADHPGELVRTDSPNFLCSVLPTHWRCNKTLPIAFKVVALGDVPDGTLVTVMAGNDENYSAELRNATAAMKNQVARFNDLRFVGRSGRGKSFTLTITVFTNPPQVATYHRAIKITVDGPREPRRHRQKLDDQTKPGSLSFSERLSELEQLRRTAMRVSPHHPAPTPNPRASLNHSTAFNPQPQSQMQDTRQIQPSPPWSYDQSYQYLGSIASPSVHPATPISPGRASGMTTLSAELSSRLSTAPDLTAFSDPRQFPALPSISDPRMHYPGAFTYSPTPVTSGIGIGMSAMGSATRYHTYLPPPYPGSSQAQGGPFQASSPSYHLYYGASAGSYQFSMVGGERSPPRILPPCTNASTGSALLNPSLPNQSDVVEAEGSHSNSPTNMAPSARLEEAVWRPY
Target sequence (Q13951 whole entry, looked up): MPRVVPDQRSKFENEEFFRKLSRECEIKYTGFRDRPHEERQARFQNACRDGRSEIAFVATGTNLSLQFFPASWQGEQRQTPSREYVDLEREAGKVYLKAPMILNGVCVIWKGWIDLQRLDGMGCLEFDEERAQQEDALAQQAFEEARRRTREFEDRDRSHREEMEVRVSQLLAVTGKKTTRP
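CBFb-His/RUNX1-biotin, 30 nM each, preincubated 20 min RT; compound 15 min RT; Ni + streptavidin beads 50 ng each, 90 min RT; AlphaScreen read.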
DRD3 agonist = activates the human D3 dopamine receptor; P35462; D3R DiscoveRx beta-arrestin cells, luminescence, 90 min; max activation, %; actives 0.58% (n = 410,000); in the data active = max activation above about 30%
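Agonist-mode cell screen: cells plated at 1500/well and incubated overnight at 37 °C, then exposed to library compounds for 90 min at 37 °C. Detection reagent was added for 30–60 min at room temperature, and luminescence was read.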
MBNL1 CUG block = blocks human MBNL1 binding to CUG repeat RNA. TR-FRET MBNL1-His/biotin-(CUG)12 binding, 665/545 ratio. Potency, µM (titrated, usually from 57.5 µM), most hits filed as inhibitors. actives 0.036% (n = 280,000); active = well fitted inhibition curve with a large enough effect in the signal ratio, with a control signal flat, not every such curve was filed as active; inconclusive = small, poorly fitted or top-dose-only effect, or effect the other way, or a change in a side signal; inactive = no such curve, though single readings can be large or run the other way; the % refers to the signal ratio
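His-tagged MBNL1 binding to biotinylated (CUG)12 RNA was measured by TR-FRET using terbium anti-His antibody (0.055 ng/ul final) and streptavidin-XL665 (5 nM final). Compounds were titrated 92 nM to 58 uM; 60 min at room temperature.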
D3 antag = blocks the human D3 dopamine receptor; D3R cells, DiscoveRx beta-arrestin luminescence, antagonist mode; stronger effect = lower value; max response, negative = inhibition, %; actives 2.5% (n = 360,000); AID 652054; in the data active = max response below about -50%; inconclusive = no clear call, values can overlap the other calls
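Cells plated overnight at 1500 cells/well, then exposed to library compounds with dopamine controls for 90 minutes at 37 degrees C. DiscoveRx reagent added for 30–60 minutes at room temperature; luminescence read, quantitative HTS format.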
PTHR1 ag = activates the human parathyroid hormone receptor PTHR1. Q03431. HEK293 GP2 PTHR1 cells, GloSensor cAMP luminescence, 1 h. Potency, µM (series often up to 115 µM), actives largely listed as activators. actives 0.075% (n = 410,000). AID 743266; also: nearly all actives have a fitted effect of over 55% in size
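HEK-293-derived GP2 cells expressing PTHR1 and a GloSensor cAMP reporter, 3,000/well, plated overnight, given luciferin plus IBMX (each 0.5 mM as added) for 1 h at 37 °C, then compound for 1 h at 37 °C. Luminescence was read after 15 min at room temperature.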
a7 integrin act = integrin-mediated muscular dystrophy alleviation activation | Potency, µM (doses to about 38.3 µM), most hits filed as activators | actives 0.064% (n = 350,000) | alpha7betagal myoblasts, beta-gal FDG fluorescence, 48 h; also: nearly all actives have a fitted effect of over 60% in size
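alpha7betagal+/- myoblasts (passage 13, 250/well) treated 48 h at 37C with compounds at 1:260 dilution of DMSO stock. Lysed, then beta-galactosidase activity read as FDG fluorescence (ex 480/em 540) after 30 min, with pre-read for autofluorescence.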
Numbers stand for hits; . = inactive; ? = inconclusive; / = no result given; ! = not confirmed by another sample; [ ] = remark or other dose. Unless noted, calls follow the shape of the dose curve; as a rule, active = well fitted curve in the direction sought with a large enough effect; inconclusive = small, poorly fitted or top-dose-only effect, or another doubt; inactive = no such curve, though single readings can be large; an effect the other way counts as inactive or inconclusive.

SMILES	CBFb-RUNX1 inh	DRD3 agonist	MBNL1 CUG block	D3 antag	PTHR1 ag	a7 integrin act
Cc1nn(CC(=O)Nc2ccncc2)c(C)c1[N+](=O)[O-]	.	.	.	?	.	.
COc1ccccc1CN(C)C(=O)c1cc(-c2cc(OC)c(OC)c(OC)c2)nc2ccccc12	/	.	.	.	.	.
O=C(CNC(=O)Cn1ccc2ccccc2c1=O)NCCCN1CCN(c2cccc(Cl)c2)CC1	.	.	.	-75	.	.
CCn1c(CN2CCC(C)CC2)nc2cc(NC(=O)c3ccc([N+](=O)[O-])cc3)ccc21	/	60	/	/	.	/
CC1(c2ccc([N+](=O)[O-])cc2)NC(=O)N(CC(=O)Nc2ccc(N3CCCCC3)cc2)C1=O (stereo not drawn)	/	.	/	-51	.	.
COc1nccnc1NS(=O)(=O)c1ccc(N=Cc2c(C)[nH]n(-c3ccc(Cl)cc3)c2=O)cc1	.	/	/	/	/	/
CCCNC(=O)N1CCN(S(=O)(=O)c2ccc3c(ccn3C)c2)CC1	/	.	/	/	.	/
OCCC1CN(Cc2nc(-c3ccccc3)cs2)CCN1C1CCCC1 (stereo not drawn)	.	.	.	.	.	.
C(=C\n1nnc2ccccc21)/c1ccc[nH]1	/	.	/	.	.	.
Cc1ccc(/C=N/Nc2ncc(Cl)cc2Cl)s1	.	31	.	.	.	.
Cc1ccc(Cc2c(-c3cccc(Cl)c3)nc3c(C)cc(Br)cn23)cc1	/	.	/	?	.	/
CCOC(=O)c1c(C)[nH]c(CCC(=O)Nc2cc(C)cc(C)c2)c1C	/	.	/	/	.	/
CC1CCCC(NC(=O)CSc2n[nH]c(=O)n2Cc2ccccc2)C1C (stereo not drawn)	/	48.1	/	.	.	.
COc1ccc(CCn2c(C)cc(C(=O)CSc3nc(N)cc(=O)[nH]3)c2C)cc1	.	35	.	.	.	.
Cc1ccc2nc(N3CCN(C)CC3)c(C#N)cc2c1	.	.	?	?	.	.
Fc1ccc(-c2ccnn2-c2ccccc2)cc1	/	.	.	.	.	4.5µM
CCOc1ccc(-c2nc[nH]c2[N+](=O)[O-])cc1	.	.	?	.	?	?
COC(C(=O)Nc1ccnn1C1CCN(Cc2ccc(C)s2)CC1)c1ccccc1 (stereo not drawn)	/	.	.	.	.	.
O=C(CSc1nc2cc(Cl)ccc2o1)NC1CC1	/	.	/	.	.	.
O=c1cc(CN2CCN(Cc3ccc(F)cc3)C(CCO)C2)[nH]c2ccccc12 (stereo not drawn)	/	.	.	-58	.	.
COc1ccc(NC(=O)C(=O)NCCN2CCN(C(=O)c3ccc(C)cc3)CC2)cc1	/	.	.	-70	.	.
CCOc1ccc(CN(C)C(=O)CNC(=O)c2sc3ccccc3c2Cl)cc1	/	.	/	.	.	.
CCOCc1c(C(=O)N2CCN(CCOc3ccc(Cl)cc3)CC2)oc2ccccc12	/	108.0	/	.	.	.
O=C1c2ccccc2C(=O)C1c1ccc(F)cc1	/	61.9	/	/	/	/
CC(C)CNC(=O)CSc1nc2scc(-c3ccccc3)c2c(=O)[nH]1	.	48	.	.	.	.
SMILES	CBFb-RUNX1 inh	DRD3 agonist	MBNL1 CUG block	D3 antag	PTHR1 ag	a7 integrin act
COc1cc(C(=O)OCC(=O)NCCN2C(=O)CSC2=O)ccc1OCc1c(C)noc1C	.	.	/	.	.	.
Cc1ccc(C(=O)O)cc1NC(=S)NC(=O)c1ccc(-c2ccccc2)cc1	.	.	.	-52	.	.
C#CC1CCCCC1NC(=O)Nc1cnccc1C(F)(F)F (stereo not drawn)	.	.	/	.	.	.
FC(F)(F)Oc1ccccc1C(c1nnnn1-c1ccc2c(c1)OCCO2)N1CCN(C/C=C/c2ccccc2)CC1 (stereo not drawn)	/	.	/	-57	.	/
Cc1ccc2cccc(OCC(=O)Nc3ccc4c(c3)OCO4)c2n1	.	.	/	.	.	.
CCOC(=O)N1CCC(=NNC(=O)Cn2ccc(C(F)(F)F)n2)CC1	.	.	/	.	.	.
Cc1cccc(NC(=O)CCc2ccc(S(=O)(=O)NC3CCCCC3)cc2)c1	.	.	.	.	.	.
O=C(Nc1ccc(/C=C/c2ccc(NC(=O)c3cc(S(=O)(=O)O)c4cccnc4c3O)cc2S(=O)(=O)O)c(S(=O)(=O)O)c1)c1cc(S(=O)(=O)O)c2cccnc2c1O	/	.	/	/	/	/
COc1cccc(OC2(C)CCN(Cc3cccn3-c3nccs3)C2)c1 (stereo not drawn)	/	.	/	.	.	/
Cc1nc(CNC(=O)CC2C(=O)NCCN2Cc2cccc(Oc3ccccc3)c2)cs1 (stereo not drawn)	?	.	.	.	.	.
CC(C)C[C@H](NC(=O)c1[nH]cnc1C(=O)N[C@@H](Cc1ccccc1)C(=O)OCc1ccccc1)C(=O)OCc1ccccc1	/	.	.	.	.	.
O=C(Nc1ccc(Oc2ccccc2)cc1)C1CCCO1 (stereo not drawn)	.	.	.	-79	.	.
Cc1ccc(S(=O)(=O)Cn2cnnn2)cc1	.	.	.	-78	.	.
O=C1Oc2ccccc2C(=O)/C1=C/N1CCN(c2ccccc2F)CC1	.	.	.	-59.4	.	?
O=C(NCCCN1CCN(c2ccccc2F)CC1)C1CCC(=O)N1C1CCCC1 (stereo not drawn)	.[2.36 µM]	.	.	-87	.	.
c1ccc2c(c1)CCN(c1ncnc3c1[nH]c1ccccc13)C2	.	.	.	-53	.	.
CCOc1ccc(CCNC(=O)c2c(C)oc3ncnc(N4CCOCC4)c23)cc1	/	.	/	/	.	/
CC(C)N1CCc2c(sc(NC(=O)CCS(=O)(=O)c3ccccc3)c2C#N)C1	/	.	.	.	.	.
CCOC(=O)c1c(C)[nH]c(C(=O)OCc2ccccc2)c1C	/	.	.	.	.	.
CCCCCCCCN1C(=O)[C@H](CC(=O)NCc2cccs2)C[C@@]2(C(=O)OC)CC(C)(C)CC=C12	/	44	/	.	.	/
CN(C)S(=O)(=O)c1ccc(NC(=O)Cn2nc(-c3ccc4c(c3)OCCO4)ccc2=O)cc1	/	.	/	.	.	.
CCCN1CCN(C(=O)c2ccc3[nH]c(C)c(C)c3c2)CC1	/	.	/	-87	.	.
C/C(=N\NC(=O)c1cc(Br)ccc1O)c1ccccn1	/	.	.	.	.	.
O=C(c1cc2ccccc2o1)N1CCN(S(=O)(=O)c2ccccc2)CC1	/	.	/	.	.	.
CN1c2ccsc2C(O)=C(C(=S)Nc2ccccc2)S1(=O)=O	.	.	.	-71.9	.	.
